Bioassay records: PubChem, National Center for Advancing Translational Sciences (NCATS)
Sampled rows, rich in hits. Any-hit rate of the full collection: about 4.3%.
MCF10A rerep: DNA re-replication induction in MCF 10a cells. MCF 10A DNA re-replication, Hoechst nuclear intensity, 48 h. Potency, µM (top dose mostly 46.1 µM), for the others: at the highest dose activity, positive = re-replication, usual class: activators. 350,000 tested, 2.9% active. AID 624296; note: potency is the fitted concentration of half-maximal effect; % of control where 0% means no effect; nearly all actives have a fitted effect of over 50% in size
Giardia killer: Giardia lamblia killing | Giardia lamblia trophozoite viability | activity change, % at 7.66 µM, hits read low | 340,000 tested, 0.15% active; in the data active = activity change below about -80%; inconclusive = between about -30% and that limit;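 note: parasites exposed to compound for two days anaerobically before the ATP read; % is set by controls: 0 for no effect and ±100 for the full control effect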
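Luminescent ATP signal served as the viability read-out, measured 15-30 min after adding ATP detection reagent to trophozoites that had been incubated with compounds for 48 hrs at 37 deg C anaerobically at 100 cells/well.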
SW480 rerep: inducers of DNA re-replication in SW480 colon cancer cells; SW480 DNA re-replication, Hoechst DNA content imaging, 48 h; Potency, µM (doses to about 46.1 µM), inactives show top-dose re-replication activation, most hits filed as activators; 340,000 tested, 1.8% active; AID 624297; note: potency is the fitted concentration of half-maximal effect; % of control where 0% means no effect; nearly all actives have a fitted effect of over 55% in size
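Per well, 250 cells were exposed to pinned compound for 48 hr. Nuclear DNA was visualised with Hoechst (40 min, 37 C) and total object intensity recorded by fluorescence scanning.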
uPA generation: blocks generation of uPA at the cell surface. cell surface uPA generation assay, qHTS. Potency, µM (highest dose often 38.3 µM), for the others: top-dose activity change, negative = inhibition, most hits filed as inhibitors. 330,000 tested, 0.31% active. AID 540303; active = well fitted inhibition curve with a large enough effect; inconclusive = small, poorly fitted or top-dose-only effect; inactive = no such curve, though single readings can be large or run the other way; tested in mouse RAW 264.7 cells; note: potency is the fitted concentration of half-maximal effect; % is set by controls: 0 for no effect and ±100 for the full control effect; nearly all actives have a fitted effect of over 55% in size
Active calls of the source: *; ? = inconclusive; nt = not tested or not shown; [ ] = dose if it differs, or a comment. Unless noted, calls come from the whole dose curve; as a rule, active = well fitted activation curve with a large enough effect; inconclusive = small, poorly fitted or top-dose-only effect; inactive = no such curve, though single readings can be large or run the other way.

SMILES	MCF10A rerep	Giardia killer	SW480 rerep	uPA generation
Cc1cc2ccccc2n1CCNC(=O)c1ccc(S(=O)(=O)N2CCOCC2)cc1	3.7µM*	-7	16µM*	5%
Cc1cccc(-n2cc(CN(C)Cc3nccn3C)c(-c3cccc(F)c3)n2)c1	?	7	18µM*	0%
CCN(CC)C(=O)c1cn(CCC#N)nc1-c1ccc2ccccc2c1	-2%	1	-5%[9.22 µM]	4%
COc1ccc(Nc2c3c(nc4ccccc24)CCC3)c(OC)c1	?	-4	?	-19%
COc1ccc2[nH]c3c4c(ccc3c2c1)C(=O)C=CC4=O	?	9	3.3µM*	3.2µM*
CC(NC(=S)NCCc1ccccc1)C(c1cccs1)N1CCN(Cc2ccccc2)CC1 (centres undefined)	?	-14	21µM*	-23%
O=C(N/N=C/c1cc2c3c(c1O)CCCN3CCC2)c1ccccc1O	13µM*	-5	9.2µM*	-8%
O=C1NN=C(c2ccccc2)CC1c1ccc(Cl)cc1Cl (centres undefined)	?	-28	18µM*	-4%
COC(=O)C1=C(C)Nc2c(c(=O)n(C)c(=O)n2C)C1c1ccncc1 (centres undefined)	0%	0	-9%	4%
COC(=O)C1CCC(=O)N1C(c1ccc(OC)cc1)c1cc(OC)c(OC)c(OC)c1 (centres undefined)	1.3µM*	-24	0.73µM*	-8%
Cc1cccc(OCC(=O)Nc2ccc(C(=O)Nc3ccccc3C(=O)O)cc2)c1C	11%	7	-11%	6%
Cc1ccc(-c2ccccc2NC(=O)CS(=O)CC(=O)Nc2ccc(C)c(Cl)c2)o1 (centres undefined)	26µM*	?	?	-5%
NC(=O)c1c(NC(=O)c2c(F)cccc2F)sc2c1CCN(Cc1ccccc1)C2	26µM*	-26	13%	10%
CC(=O)O/N=C/c1c(N2CCOCC2)n(C)c2ccccc12	20%	-4	1.8µM*	-11%
Cc1ccc(C)n1-c1cccc(S(=O)(=O)N2CCOCC2)c1	18µM*	-26	?	-4%
CCOc1ccc2[nH]c(C(=O)N/N=C/c3ccccc3OC)cc2c1	5.2µM*	17	15µM*	-11%
CC(C)(C)S(=O)N1Cc2cc(CO)cc(-c3ccccc3)c2[C@@H]1CCO (some centres undefined)	-5%	19	3%	9%
CCc1cc(C(=O)N/N=C/c2ccc(OC)cc2)c2ccccc2n1	16µM*	-6	?	-18%
O=C(Nc1ccccc1N1CCOCC1)c1ccc([N+](=O)[O-])o1	6%	-92*	?	-6%
COc1ccc(NCC(=O)N/N=C/C2CCCCC2)cc1	3%	-12	?	-1%
COC(=O)c1cc(C(=O)c2cc(F)ccc2O)cn2c(=O)c3c(C)c(C)sc3nc12	3.7µM*	?	?	3%
COc1ccc(C(=O)NC(=C(Cl)Cl)S(=O)(=O)c2ccc(C)cc2)cc1	10µM*	21	13µM*	?
C=CCn1c(=NC(=O)c2cc(-c3cccs3)nc3ccccc23)sc2cc(S(N)(=O)=O)ccc21	?	-7	21µM*	9%
CCOc1ccc(Cc2nccc3cc(OCC)c(OCC)cc23)cc1OCC	1%[20.6 µM]	nt	-2%[20.6 µM]	nt
CCCCCC1CCC(C(=O)N2CCOCC2)CC1 (centres undefined)	6%	13	4%	4%
SMILES	MCF10A rerep	Giardia killer	SW480 rerep	uPA generation
COC(=O)c1nnn(-c2nc(N(C)C)nc(N(C)C)n2)c1C	-22%	-2	-2%[1.84 µM]	-2%
COCc1cc(C)nc2sc(C(=O)Nc3nccs3)c(N)c12	16µM*	6	0%	-16%
Cc1ccc(Nc2nc(NCc3ccco3)c3ccccc3n2)cc1	?	2	?	-13%
CCOC(=O)COc1cccc2c(=O)n(CC(=O)NCCc3ccc(OC)c(OC)c3)ccc12	12%	nt	-9%	nt
COc1ccc2c(=O)c(C)c(-c3ccccc3)oc2c1CN(C)C	0%	nt	-2%	nt
Cc1ccc(S(=O)(=O)Nc2ccc(O)c3cccnc23)cc1	?	-14	23µM*	1%
CN(C(=O)c1cccc(NC(=O)Cc2ccc(NC(=O)C3CCCN(C(=O)C4CCC4)C3)cc2)c1)C1CCCC1 (centres undefined)	6%	41	-4%	-3%
COc1ccc(C2CC(c3ccc(Cl)cc3)=NN2c2ccc(S(N)(=O)=O)cc2)cc1 (centres undefined)	?	-8	0.82µM*	?
COc1ccc(OC)c(NC(=O)CN2CCC(C(=O)c3ccc(C)cc3)CC2)c1	18µM*	1	3%	nt
CCOC(=O)N1CCN(C(=O)CN2C(=O)/C(=C\c3cccc(OC)c3)SC2=S)CC1	nt	-18	nt	nt
CC(C)C1N=C(c2ccc3c(c2)OCO3)CC(c2ccccc2O)N1 (centres undefined)	21µM*	-25	?	10µM*
CC1CCCC(NC(=O)CSc2nnc(-c3cccnc3)n2N)C1C (centres undefined)	0%	16	-3%	3%
O=C(C[C@H]1C/C=C\CCC(=O)OC[C@H]2CCCN2C1=O)NCCO	-4%	-4	-1%	14%
COc1cc(/C=C/c2ccc3cccc(O)c3n2)cc(Br)c1OC	15µM*	-10	?	-14%
O=C(CCl)Nc1ccc(-c2ccccc2)cc1	16µM*	-13	?	?
CCn1c(C(=O)N2CCCC(C(=O)O)C2)cc2sccc21 (centres undefined)	2%	-10	9%	3%
Cc1ccc(S(=O)(=O)N(C)CCCN(C)c2nc(-c3cccs3)nc3ccccc23)cc1	nt	-25	nt	nt
Cc1ccc(/C(N)=N/OC(=O)N2c3ccccc3Sc3ccccc32)cc1	14µM*	37	11%	-6%
COc1ccccc1Nc1nc(NCc2ccco2)c2ccccc2n1	23µM*	1	-24%	4%
Cc1nc(NC(=O)/C=C/c2ccccc2)sc1C(=O)NCCO	0%	-9	-3%	nt
Cn1c(=O)cc(OCCCC(=O)NCc2ccccn2)c2ccccc21	15%	30	-1%	-6%
CCCCCCSc1cc(-c2nc3cnccn3c2NCCCC)ccc1OC	15µM*	-11	?	11%
Cc1ccc(-c2nc(C=Nc3ccc(O)cc3)c(O)o2)cc1	15µM*	2	5.8µM*	?
COc1cc(/C=N/n2c(-c3ccc4c(c3)NC(=O)CO4)csc2=Nc2cccc(C)c2)ccc1O	23µM*	5	?	-11%
COc1cc(NC(=NS(=O)(=O)c2ccccc2)c2ccccc2)ncn1	-1%	0	-1%	-6%
SMILES	MCF10A rerep	Giardia killer	SW480 rerep	uPA generation
COc1ccccc1NS(=O)(=O)c1cc([N+](=O)[O-])ccc1N/N=C/c1c(C)[nH]c2ccccc12	?	-20	12%	nt
Cc1ccc(C)c(N(CC(=O)Nc2ccc(-c3nc4ccc(C)cc4s3)cc2)S(C)(=O)=O)c1	?	29	?	3%
NS(=O)(=O)c1ccc(N/N=C2/CCCCC2C2CCCCC2)c([N+](=O)[O-])c1 (centres undefined)	12µM*	-4	?	-3%
CC1(C)CC2CC(C)(CN2S(=O)(=O)c2cccc(C(=O)OCC(N)=O)c2)C1 (centres undefined)	2%	-14	1%	0%
Cc1ccc(C(=O)N2CCc3ccccc32)o1	0%	31	3%	-8%
O=C(Nc1cccc(S(=O)(=O)NC2=NCCC2)c1)c1cc(=O)[nH]c2ccccc12	-2%	41	-15%	18%
COc1c(C(=O)Nc2ccc(Cc3ccncc3)cc2)ccc2ccccc12	23µM*	26	?	?
COc1ccc(-c2csc(NC(=O)C3CCN(c4ncnc5sc(C)c(C)c45)CC3)n2)cc1OC	?	0	-104%	-11%
CCOc1cc(C(=O)NN=C2CCCC2)cc(OCC)c1OCC	16µM*	2	?	?
COc1cccc(C(=O)NCCSc2c(C)[nH]c3ccccc23)c1OC	?	-8	1%	6%
